Assay outcomes deposited in PubChem by National Center for Advancing Translational Sciences (NCATS).
Compounds with a hit are over-represented: about 9% of the library has one in this group of screens.
HttQ103 aggreg = inhibitors of mutant huntingtin aggregate formation in PC12 cells | Potency, µM (doses to about 46.1 µM), without a hit: at the top dose activity change, negative = inhibition, actives largely listed as inhibitors | PC12 HttQ103-GFP aggregates, Acumen cytometry, 40 h | AID 1688 | 1.1% of 220,000 active; note: % is set by controls: 0 for no effect and ±100 for the full control effect; nearly all actives have a fitted effect of over 60% in size
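Steps: seed 1500 PC12 HTTQ103-GFP cells/well; add tebufenozide, 100 nM final; add compound titration; add ATPLite reagent; quantify GFP aggregates by laser scanning cytometry.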
HTT ATP protect = protects HTT-Q103 PC12 cells, measured by ATP; PC12 HTT-Q103 induced, cytoprotection, ATP luminescence, 40 h; Potency, µM (highest dose often 56.4 µM), without a hit: cytoprotection (ATP increase), hits mostly activators; 0.14% of 230,000 active; note: % of control where 0% means no effect; nearly all actives have a fitted effect of over 45% in size
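Rat PC12, Q103 Htt exon1-GFP fusion, ecdysone promoter; tebufenozide inducer 100 nM final; compound titration; qHTS, 1500 cells/well; ATPlite luminescent read.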
Lamin A splicing = LMNA splicing modulation; AID 1487; 0.01% of 200,000 active; Potency, µM (top dose mostly 46.1 µM), without a hit: at the highest dose ratio change, negative = inhibition, usual class: inhibitors; HeLa LMNA splicing GFP/RFP minigene ratio, 48 h; active = well fitted inhibition curve with a large enough effect in the signal ratio, with a control signal flat, not every such curve was filed as active; inconclusive = small, poorly fitted or top-dose-only effect, or effect the other way, or a change in a side signal; the % refers to the signal ratio; note: % is set by controls: 0 for no effect and ±100 for the full control effect
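S3 HeLa stable clones carrying a lamin A-EGFP splicing minigene plus DsRed2 were seeded at 600 cells/well in Opti-MEM with 2% FBS, pin-dosed and incubated 48 h at 37°C. Acumen cytometry (488 nm) gave the GFP/RFP total-intensity ratio.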
HPGD block = blocks human HPGD enzyme activity; purified HPGD, NADH fluorescence kinetic, PGE2 substrate; Potency, µM, for the others: top-dose activity change, negative = inhibition, actives largely listed as inhibitors; 4.3% of 150,000 active; AID 894; active = well fitted inhibition curve with a large enough effect, not every such curve was filed as active; inconclusive = small, poorly fitted or top-dose-only effect, or another doubt; inactive = no such curve, though single readings can be large or run the other way; note: % is set by controls: 0 for no effect and ±100 for the full control effect
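20 nM HPGD preincubated 15 min at room temperature with compound in 50 mM Tris-HCl pH 8, 0.01% Tween 20. Started with 1 mM NAD+ and 30 uM prostaglandin E2; NADH fluorescence (360/450 nm) read 5 times over 30-s intervals, last minus first.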
Luc counter = Kinase-Glo luciferase inhibition (counter-screen) | Q27757 | Kinase-Glo luciferase, ATP luminescence, 8 min | Potency, µM (series often up to 38.3 µM), without a hit: at the top dose activity change, negative = inhibition, most hits filed as inhibitors | 0.28% of 200,000 active; note: % is set by controls: 0 for no effect and ±100 for the full control effect; nearly all actives have a fitted effect of over 60% in size
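Recombinant Kinase-Glo luciferase, 10 uM ATP (linear range), luciferin; imidazole pH 7.2 / KCl / MgCl2 / Tween / BSA buffer; 8 min RT; luminescence.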
ALDH1A1 block = blocks purified human ALDH1A1 activity | P00352 | Purified ALDH1A1, NADH fluorescence, propionaldehyde substrate | Potency, µM (series often up to 75.3 µM), for the others: at the top dose activity, negative = inhibition, most hits filed as inhibitors | 7.3% of 220,000 active | AID 1030; active = well fitted inhibition curve with a large enough effect, not every such curve was filed as active; inconclusive = small, poorly fitted or top-dose-only effect, or another doubt; inactive = no such curve, though single readings can be large or run the other way;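 note: plate controls were no enzyme wells and a reference inhibitor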
Target sequence (P00352 whole entry, looked up): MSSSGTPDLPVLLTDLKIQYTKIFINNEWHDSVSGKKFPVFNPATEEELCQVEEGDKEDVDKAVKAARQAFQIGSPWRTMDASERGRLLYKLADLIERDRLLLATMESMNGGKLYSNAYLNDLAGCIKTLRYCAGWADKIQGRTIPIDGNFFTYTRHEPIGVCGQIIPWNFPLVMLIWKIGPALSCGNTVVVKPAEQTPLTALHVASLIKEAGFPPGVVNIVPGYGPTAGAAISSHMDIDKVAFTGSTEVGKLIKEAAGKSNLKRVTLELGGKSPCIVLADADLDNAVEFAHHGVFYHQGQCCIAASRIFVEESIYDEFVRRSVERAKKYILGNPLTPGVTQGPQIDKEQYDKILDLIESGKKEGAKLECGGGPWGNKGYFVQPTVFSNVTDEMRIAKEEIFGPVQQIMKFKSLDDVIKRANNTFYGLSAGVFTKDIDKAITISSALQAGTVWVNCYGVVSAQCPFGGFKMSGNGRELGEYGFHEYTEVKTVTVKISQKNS
Numbers without * were called inactive; [ ] = remark or other dose. Unless noted, calls come from the whole dose curve; as a rule, active = well fitted curve in the direction sought with a large enough effect; inconclusive = small, poorly fitted or top-dose-only effect, or another doubt; inactive = no such curve, though single readings can be large; an effect the other way counts as inactive or inconclusive. Potency is the fitted concentration of half-maximal effect.

CC1CC(C)CN(c2nc3c(c(=O)n(C)c(=O)n3C)n2CCSc2ncccn2)C1 (centres undefined) was read as HttQ103 aggreg 18%, HTT ATP protect -22%, Lamin A splicing 2%, HPGD block -8%, Luc counter 15% and ALDH1A1 block -3%.
Screening CCCCC(c1nnnn1Cc1ccco1)N1CCN(C(=O)c2ccco2)CC1 (centres undefined) returned HttQ103 aggreg -7%, HTT ATP protect -18%[10 µM], Lamin A splicing -1%, HPGD block 0%, Luc counter 2% and ALDH1A1 block 14µM*.
Screening Cc1cc(C)c2c(=O)n(CC(=O)N3CCC(Cc4ccccc4)CC3)sc2n1 returned HttQ103 aggreg inconclusive, HTT ATP protect 11%[10 µM], Lamin A splicing -4%, HPGD block 4.5µM*, Luc counter 6% and ALDH1A1 block 7.1µM*.
For O=C(CSCc1ccc(C(=O)O)cc1)Nc1ccccc1 the results were HttQ103 aggreg 29%[9.22 µM], HTT ATP protect inconclusive, Lamin A splicing 5%[46 µM], Luc counter 0% and ALDH1A1 block 11%.
Screening CCN1CCN(C(=O)c2cc(-c3cccnc3)nc3ccc(Br)cc23)CC1 returned HttQ103 aggreg 5%, HTT ATP protect -16%, Lamin A splicing -8%, HPGD block -24%, Luc counter 2% and ALDH1A1 block -9%.
O=C(Nc1nccs1)C1CCCN1S(=O)(=O)c1ccc(Cl)cc1 (centres undefined) was read as HttQ103 aggreg 7%, HTT ATP protect -11%[10 µM], Lamin A splicing 10%, HPGD block -19%, Luc counter 7% and ALDH1A1 block 18µM*.
`CCn1c(=O)cc(SCC(=O)N2CCCCC2)c2ccccc21` gave HttQ103 aggreg inconclusive, HTT ATP protect 1%, Lamin A splicing inconclusive, HPGD block 7.9µM*, Luc counter 0% and ALDH1A1 block 20µM*.
CCN(CC)c1ccc(/C=C2\C(=O)N(c3nnc(C)c(=O)[nH]3)N=C2C)cc1 was read as HttQ103 aggreg 11%[9.22 µM] and HTT ATP protect 3%[10 µM].
For Cc1ccc(NC(=S)NNC(=S)Nc2ccc(C)cc2C)cc1 the results were HttQ103 aggreg -14%[9.22 µM], HTT ATP protect -10%[10 µM], Luc counter 0% and ALDH1A1 block 0.45µM*.
For O=C1NC(c2ccccc2)=CC(c2ccccc2)N1 (centres undefined) the results were HttQ103 aggreg 19%, HTT ATP protect -19%, Lamin A splicing -14%[46 µM], Luc counter -3% and ALDH1A1 block 4%.
`O=C(CNC(=O)c1ccccc1Br)N/N=C/c1ccccc1O` gave HttQ103 aggreg 10µM*, HTT ATP protect -108%, Luc counter 4% and ALDH1A1 block -12%.
For CC(C)C(NC(=O)c1ccc(Cl)cc1)C(=O)NC1=NCCS1 (centres undefined) the results were HttQ103 aggreg -9%, HTT ATP protect -1%[10 µM], Lamin A splicing -3%, HPGD block 2%, Luc counter 1% and ALDH1A1 block -8%.
For CCCCNC(=S)Nc1ccc(-c2nc3ccc(C)cc3s2)cc1 the results were HttQ103 aggreg 10%, HTT ATP protect -10%[10 µM], Lamin A splicing -6%, HPGD block inconclusive, Luc counter 2% and ALDH1A1 block inconclusive.
`COc1ccccc1Nc1nc(C)cs1` gave HttQ103 aggreg 31%, HTT ATP protect -3%, Lamin A splicing 3%, HPGD block -16%, Luc counter -3% and ALDH1A1 block 18µM*.
For O=[N+]([O-])c1ccccc1S(=O)(=O)Oc1ccccc1/C=N/n1cnnc1 the results were HttQ103 aggreg -7%, HTT ATP protect 29%[10 µM], Lamin A splicing -7%, HPGD block 18µM*, Luc counter 0% and ALDH1A1 block -1%.
COc1ccc(-c2coc3cc(O)cc(O)c3c2=O)cc1 was read as HttQ103 aggreg -1%, HTT ATP protect -25%[1.9 µM], Lamin A splicing inconclusive, HPGD block -21%, Luc counter 1% and ALDH1A1 block -3%.
For CC1CN(Cc2nc3c(c(=O)[nH]c(=O)n3C)n2CCCc2ccccc2)CC(C)O1 (centres undefined) the results were HttQ103 aggreg -3%, HTT ATP protect -11%[10 µM], Lamin A splicing 1%, HPGD block -4%, Luc counter 2% and ALDH1A1 block -1%.
Cc1ccc(Cn2cc(/C=N/Nc3ccc([N+](=O)[O-])cn3)c3ccccc32)cc1 was read as HttQ103 aggreg -27%, HTT ATP protect -16%[10 µM], Lamin A splicing -3%, HPGD block -16%, Luc counter -1% and ALDH1A1 block 10µM*.
For CC1=NN(c2ccc(S(=O)(=O)O)cc2Cl)C(=O)C1 the results were HttQ103 aggreg -14%[9.22 µM], HTT ATP protect 15%[10 µM], Lamin A splicing 3%[46 µM], Luc counter -1% and ALDH1A1 block 11µM*.
Screening N#Cc1cc2c(nc1SCC(=O)Nc1sc3c(c1C#N)CCC3)CCCCCC2 returned HttQ103 aggreg -2%, HTT ATP protect -20%, Lamin A splicing 3%, HPGD block -10%, Luc counter -1% and ALDH1A1 block 16µM*.
For CCn1c(SCC(=O)Nc2ccccc2C(=O)OC)nnc1-c1ccc(N)cc1 the results were HttQ103 aggreg -3%, HTT ATP protect 0%, Lamin A splicing -4%, HPGD block -7%, Luc counter -1% and ALDH1A1 block 3%.
Screening COc1ccc(OC)c(NS(=O)(=O)c2ccc(SC)cc2)c1 returned HttQ103 aggreg -10%, HTT ATP protect -7%[10 µM], Lamin A splicing inconclusive, HPGD block -1%, Luc counter -1% and ALDH1A1 block 18µM*.
`CCOC(=O)c1sc(=S)n(-c2cc(OC)ccc2OC)c1N` gave HttQ103 aggreg -7%, HTT ATP protect 14%[10 µM], Lamin A splicing -10%, HPGD block 3.5µM*, Luc counter 0% and ALDH1A1 block 3.2µM*.
`CNC(=O)N(C1=NCC(C)S1)c1ccc(F)cc1F` (centres undefined) gave HttQ103 aggreg -11%, HTT ATP protect -21%, Lamin A splicing 23%, HPGD block -14%, Luc counter 0% and ALDH1A1 block 17%.
CCOC(=O)N1CCN(C(=O)CSc2ccc3nnc(-c4ccncc4)n3n2)CC1 was read as HttQ103 aggreg -8%, HTT ATP protect -36%, Luc counter 6% and ALDH1A1 block -1%.
O=C(CNCc1cccs1)Nc1ccc(N2CCCCCC2)cc1 was read as HttQ103 aggreg 1%, HTT ATP protect -37%, Lamin A splicing inconclusive, Luc counter -2% and ALDH1A1 block 22µM*.
Cc1ccnc(NS(=O)(=O)c2ccc(NC(=O)Cc3cccs3)cc2)n1 was read as HttQ103 aggreg 6%, HTT ATP protect 2%[10 µM], Lamin A splicing 8%, HPGD block -18%, Luc counter 2% and ALDH1A1 block -11%.
